# Values joined by “and” are separate entries in the source; they are usually repeats but may differ in a detail not shown here. Identical values can stand only once. Results filed as inconclusive are left out. A call without a number means that no potency is given here. Some compounds were tested as several samples or in several runs, with calls that do not always agree. Active and inactive are the calls of the source. Unless noted, the call rests on the fitted dose curve; in most records, active means well fitted curve in the direction sought with a large enough effect in the repeat runs; inconclusive means weak or mixed curves; inactive means no such curve, though single readings can be large; an effect the other way counts as inactive or inconclusive.
# Key:
# [1] = qHTS assay to identify small molecule antagonists of the glucocorticoid receptor (GR) signaling pathway - cell viability counter screen (AID 720693); further: nearly all actives have a fitted effect of over 55% in size
# [2] = qHTS assay for identifying genotoxic compounds that show differential cytotoxicity against isogenic chicken DT40 cell lines with known DNA damage response pathways - wild type cell line (AID 743012); further: nearly all actives have a fitted effect of over 60% in size; further: potency means the concentration at half of the fitted maximal effect
# In short: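 First, wild type DT40 cells were plated at 300 per well and equilibrated about 0.5 h at 37 C/5% CO2. Next, compounds in DMSO were added and exposure lasted 40 h. Finally, CellTiter-Glo was added for 30 min at room temperature and luminescence recorded.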
# [3] = qHTS assay for identifying genotoxic compounds that show differential cytotoxicity against isogenic chicken DT40 cell lines with known DNA damage response pathways - Rad54/Ku70 mutant cell line (AID 743015); further: nearly all actives have a fitted effect of over 60% in size; further: potency means the concentration at half of the fitted maximal effect
# [4] = qHTS assay to identify small molecule antagonists of the androgen receptor (AR) signaling pathway - cell viability counter screen (AID 743033; further: nearly all actives have a fitted effect of over 45% in size; further: potency means the concentration at half of the fitted maximal effect)
# [5] = qHTS assay to identify small molecule antagonists of the androgen receptor (AR) signaling pathway using the MDA cell line - cell viability counter screen (AID 743041; further: nearly all actives have a fitted effect of over 45% in size)
# In short: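 Cells were plated at 3,000 per well and left 5 h. Compounds in DMSO were then pinned in, followed by R1881. After 16 h at 37C, CellTiter-Fluor fluorescence gave viability.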
# [6] = qHTS assay for identifying genotoxic compounds that show differential cytotoxicity against isogenic chicken DT40 cell lines with known DNA damage response pathways - Rev3 mutant cell line (AID 743014); further: nearly all actives have a fitted effect of over 55% in size; further: potency means the concentration at half of the fitted maximal effect
# [7] = target: Androgen receptor (Homo sapiens) (UniProt P10275); test: qHTS assay to identify small molecule agonists of the androgen receptor (AR) signaling pathway using the MDA cell line (AID 743040; further: nearly all actives have a fitted effect of over 20% in size; further: potency means the concentration at half of the fitted maximal effect)
# Sequence of Androgen receptor (Homo sapiens) (P10275 whole entry, looked up): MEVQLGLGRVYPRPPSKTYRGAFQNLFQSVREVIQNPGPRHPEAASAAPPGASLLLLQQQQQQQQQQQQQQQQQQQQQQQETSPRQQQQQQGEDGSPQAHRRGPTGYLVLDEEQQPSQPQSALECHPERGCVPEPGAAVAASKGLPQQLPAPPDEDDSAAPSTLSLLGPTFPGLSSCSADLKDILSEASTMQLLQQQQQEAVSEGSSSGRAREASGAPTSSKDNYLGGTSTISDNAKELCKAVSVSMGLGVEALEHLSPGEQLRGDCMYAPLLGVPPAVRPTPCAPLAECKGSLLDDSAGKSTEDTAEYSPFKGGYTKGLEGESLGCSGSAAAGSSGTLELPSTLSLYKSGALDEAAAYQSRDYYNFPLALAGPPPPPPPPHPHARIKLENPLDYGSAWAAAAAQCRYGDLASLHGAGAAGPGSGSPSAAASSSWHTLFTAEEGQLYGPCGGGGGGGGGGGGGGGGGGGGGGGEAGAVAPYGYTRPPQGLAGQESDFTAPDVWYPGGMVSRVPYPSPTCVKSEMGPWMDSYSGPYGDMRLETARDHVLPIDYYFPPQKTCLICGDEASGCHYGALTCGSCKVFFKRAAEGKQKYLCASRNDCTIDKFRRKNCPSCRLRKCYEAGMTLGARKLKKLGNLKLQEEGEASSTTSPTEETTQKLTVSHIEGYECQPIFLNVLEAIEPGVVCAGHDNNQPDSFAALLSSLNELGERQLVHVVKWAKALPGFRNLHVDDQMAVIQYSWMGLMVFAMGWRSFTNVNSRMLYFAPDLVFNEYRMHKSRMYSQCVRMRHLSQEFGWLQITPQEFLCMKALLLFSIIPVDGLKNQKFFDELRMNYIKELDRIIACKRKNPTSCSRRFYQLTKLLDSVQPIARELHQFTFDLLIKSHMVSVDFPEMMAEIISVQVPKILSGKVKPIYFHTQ
# In short: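 Cells plated, 5 h at 37C/0% CO2; compound or DMSO pinned; 16 h at 37C; ONE-Glo added; luminescence measured after 30 min at room temperature. Reporter line: MDA-kb2 with MMTV-luciferase responsive to AR and GR.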
# [8] = target: Androgen receptor (Homo sapiens) (UniProt P10275); test: qHTS assay to identify small molecule antagonists of the androgen receptor (AR) signaling pathway using the MDA cell line (AID 743042; further: nearly all actives have a fitted effect of over 55% in size)
# In short: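 Antagonist mode: compounds plus R1881 agonist added to MDA-kb2 AR-luc cells, incubated 16 h at 37C. Luciferase reporter luminescence quantified, with multiplexed CellTiter-Fluor readout for cell viability.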
# [9] = target: Androgen receptor (Homo sapiens) (UniProt P10275); test: qHTS assay to identify small molecule antagonists of the androgen receptor (AR) signaling pathway (AID 743035; active means well fitted inhibition curve with a large enough effect in the signal ratio in the repeat runs, not every such curve was filed as active; the % refers to the signal ratio)
# In short: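 Beta-lactamase FRET read (2 h RT incubation with LiveBLAzer B/G) following 16 h of compound plus R1881 treatment of AR-UAS-bla HEK293 cells, which had been pre-incubated 4 h at 37C.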
# [10] = target: Androgen receptor (Homo sapiens) (UniProt P10275); test: qHTS assay to identify small molecule agonists of the androgen receptor (AR) signaling pathway (AID 743036; active means well fitted activation curve with a large enough effect in the signal ratio in the repeat runs, with a control signal flat, not every such curve was filed as active; the % refers to the signal ratio)
# In short: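 Activation was read as beta-lactamase FRET signal from LiveBLAzer B/G substrate, added for 2 h at room temperature. Before that, GeneBLAzer AR-UAS-bla GripTite (HEK293) cells had 16 h compound exposure at 37C.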
SMILES,outcome [1],Potency [2],Potency [3],Potency [4],Potency [5],Potency [6],Potency [7],Potency [8],outcome [9],outcome [10]
CC(C[N+](C)(C)C)OC(N)=O (centres undefined),inactive,inactive,inactive,inactive,inactive,–,–,–,–,–
CCCCCCCCCCCCN(CCCCCCCCCCCC)CCCCCCCCCCCC,inactive,–,inactive,inactive,inactive,–,–,–,–,–
Oc1ccc(C2CNCCc3c2cc(O)c(O)c3Cl)cc1 (centres undefined),inactive,inactive,inactive,inactive,inactive,–,–,–,–,–
O=C(O)CCCc1ccccc1,inactive,inactive,inactive,inactive,inactive,–,–,–,–,–
Cc1c(NC(C)C)c(=O)n(-c2ccccc2)n1C,inactive,inactive,inactive,inactive,inactive,–,–,–,–,–
CC1(C)CO[C@@H](CC(=O)O)CN1,inactive,inactive,inactive,inactive,inactive,–,–,–,–,–
Brc1c(NC2=NCCN2)ccc2nccnc12,inactive,inactive,–,–,inactive,–,–,–,–,–
NC(CSCC(=O)O)C(=O)O (centres undefined),inactive,inactive,inactive,inactive,inactive,–,–,–,–,–
CC(=O)OC/C=C(\C)CC/C=C(\C)CCC=C(C)C,inactive,–,61.1 µM (active),inactive,inactive,61.1 µM (active),–,–,–,–
Cc1ccc(=O)n(-c2ccccc2)c1,inactive,inactive,inactive,inactive,inactive,–,–,–,–,–
C=CCS(=O)(=O)O,inactive,inactive,inactive,inactive,inactive,–,–,–,–,–
CCCCCCOC(=O)CCCCC(=O)OCCCCCC,inactive,inactive,inactive,inactive,inactive,–,–,–,–,–
O=c1[nH]c(=O)n([C@H]2C[C@H](O)[C@@H](CO)O2)cc1I,inactive,–,2.02 µM (active),–,inactive,1.8 µM (active),–,–,–,–
CN1CCN(c2cc3c(cc2F)c(=O)c(C(=O)O)cn3-c2ccc(F)cc2)CC1,inactive,23.7 µM (active),29.8 µM (active),–,–,–,26.6 µM (active),inactive,–,–
CC(C)(C)c1ccc(O)c(O)c1,–,17.8 µM (active) and 6.11 µM (active),12.6 µM (active) and 10.5 µM (active),inactive,inactive,12.6 µM (active) and 7.27 µM (active),–,–,–,–
CCCCOCCOCCOCc1cc2c(cc1CCC)OCO2,–,24.6 µM (active),34.7 µM (active),inactive,inactive,inactive,inactive,inactive,inactive,inactive
CCOc1ccc(C(=O)OCCN(CC)CC)cc1,inactive,–,26.6 µM (active),inactive,inactive,21.1 µM (active),inactive,inactive,inactive,inactive
CCO/C([O-])=N/c1c[n+](N2CCOCC2)no1,inactive,inactive,inactive,inactive,inactive,–,–,–,–,–

SMILES,outcome [1],Potency [2],Potency [3],Potency [4],Potency [5],Potency [6],Potency [7],Potency [8],outcome [9],outcome [10]
CS(=O)(=O)O,–,inactive,inactive,inactive,inactive,inactive,inactive,–,inactive,inactive
O=c1cc(-c2ccccc2)oc2ccccc12,–,21.7 µM (active),56.9 µM (active),inactive,inactive,48.6 µM (active) and 43.1 µM (active),inactive,inactive,–,–
CCC(=O)OC(C)c1ccccc1 (centres undefined),inactive,–,inactive,inactive,inactive,inactive,–,–,–,–
CCn1nc(C(=O)O)c(=O)c2cc3c(cc21)OCO3,inactive,inactive,inactive,–,inactive,–,inactive,inactive,inactive,inactive
O=C(CCCN1CCN(c2ccccn2)CC1)c1ccc(F)cc1,inactive,–,–,inactive,inactive,–,–,–,–,–
COC(=O)c1c(Cl)c(Cl)c(C(=O)OC)c(Cl)c1Cl,–,inactive and 48.6 µM (active),inactive,inactive,inactive,inactive,–,–,–,–
CCCc1cc(C(N)=S)ccn1,inactive,inactive,inactive,inactive,inactive,–,–,–,–,–
CN1C(=O)N(C)C(O)C1O (centres undefined),inactive,inactive,inactive,inactive,inactive,–,–,–,–,–
COC(=O)C1=C(C)NC(C)=C(C(=O)OC)C1c1ccccc1[N+](=O)[O-],inactive,–,–,inactive and 49 µM (active),inactive,–,–,–,–,–
C1CN(CCOCCN2CCOCC2)CCO1,inactive,–,inactive,inactive,inactive,inactive,–,–,–,–
FC1(F)C(F)(F)C(F)(F)C2(F)C(F)(F)C(F)(F)C(F)(F)C(F)(F)C2(F)C1(F)F (centres undefined),inactive,–,21.1 µM (active),inactive,inactive,–,inactive,inactive,inactive,inactive
NCCCNCCSP(=O)(O)O,inactive,inactive,inactive,inactive,inactive,–,–,–,–,–
C=C(C)CS(=O)(=O)O,inactive,–,inactive,inactive,inactive,inactive,inactive,inactive,–,–
CCCCCSCCCCC,inactive,–,–,inactive,inactive,61.1 µM (active),–,–,–,–
CN1CCC(=C2c3ccccc3CC(=O)c3sccc32)CC1,inactive,–,–,inactive,inactive,–,–,–,–,–
CCOC(=O)Nc1ccc(NCc2ccc(F)cc2)nc1N,inactive,26.6 µM (active),–,inactive,inactive,–,–,–,–,–
O=C[C@H](O)[C@@H](O)[C@H](O)[C@H](O)CO,–,inactive,inactive,inactive,inactive,inactive,–,–,–,–
